We go through 52 compounds from PubChem BioAssay AID651812 (National Center for Advancing Translational Sciences (NCATS), 2012).

The campaign covered roughly 2,100 compounds. About 650 (31%) were called active. About 16% were inconclusive and are not listed. This is one part of the list. Unmarked numbers belong to inactive results. Calls follow the shape of the dose curve; as a rule, active = well fitted inhibition curve with a large enough effect; inconclusive = small, poorly fitted or top-dose-only effect; inactive = flat fitted curve, though single readings scatter.
Potency is read from the fitted curve at half-maximal effect.

This assay can be described thus: qHTS for inhibitors of Vif-A3G interactions: Cherry picks. Also: nearly all actives have a fitted effect of over 80% in size. As to activity, negative = fluorescence increase: % of control where 0% means no effect. Particulars: HeLa A3G-eYFP + Vif (tagged APOBEC3G with the HIV-1 protein that degrades it), 24 h; Potency: eYFP fluorescence increase; series mostly up to 36.9 µM; activity, negative = fluorescence increase: at the top concentration. The gist of the method:
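HeLa cells stably expressing A3G-eYFP and Vif, cultured overnight then exposed to compounds at several concentrations for 24 hours at 37 C, 5% CO2; cellular yellow fluorescence (488 nm ex, 500-530 nm em) imaged on Acumen, MG132 positive control.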
Background: Quantitative high-throughput screening tests each substance at several concentrations.
For the compound `O=C(NNc1ncc(C(F)(F)F)cc1Cl)c1c(Cl)cccc1Cl`, the “activity, negative = fluorescence increase” value was -5.87%.

With `Cc1ccc(/C=N/NC(=O)c2cc(C)oc2C)cc1`, the “activity, negative = fluorescence increase” value is -5.86%.

For the compound `CSc1cccc(NC(=O)c2cc3c(COC(C)=O)cnc(C)c3oc2=O)c1`, the “activity, negative = fluorescence increase” value was -0.348% [at 46.1 µM].

`CNC(=S)N/N=C/c1ccc(N2CCOCC2)s1`: the “activity, negative = fluorescence increase” value was -0.534% [at 46.1 µM].

For the compound `CCc1cc[n+](-c2nc3ccccc3nc2[N-]S(=O)(=O)c2ccc(Br)s2)cc1`, the Potency was 20.6 µM (active).

For `COc1ccc(-c2cc(NC(C)=O)c3ncc(-c4cc(OC)c(OC)c(OC)c4)n3c2)cn1`, the “activity, negative = fluorescence increase” value is -25.2%.

As for `CN(C)c1ccc(Nc2nc3ccccc3n3nnnc23)cc1`, the “activity, negative = fluorescence increase” value was -25.5% [at 46.1 µM].

`CCOc1cc(C)nc(NCc2ccccc2)n1`: the “activity, negative = fluorescence increase” value is -13.7%.

In the case of `Cc1ccc2c(Cl)c(C)c(N3CCCC3)nc2n1`, the “activity, negative = fluorescence increase” value was 0.2% [at 46.1 µM].

Turning to `COc1cc(/C=N/NC(=O)c2[nH]nc3c2CCc2ccccc2-3)ccc1O`, the “activity, negative = fluorescence increase” value was -2.56%.

Consider `COc1ccc(-c2nnc(SCC(=O)NCc3ccccc3)nc2-c2ccc(OC)c(OC)c2)cc1OC`, for which the “activity, negative = fluorescence increase” value is -10.7% [at 46.1 µM].

On to `CCOC(=O)c1ccc(/C=C2/C=C(c3ccccc3)N(c3ccc(Cl)c(C(=O)O)c3)C2=O)cc1`, for which the Potency is 20.6 µM (active).

For the compound `CS(=O)(=O)N1N=C(c2ccccc2)CC1c1ccc2c(c1)OCO2` (configuration not stated), the Potency was 14 µM (active).

`COc1ccc(/C=N/n2cc(-c3ccccc3)nc2N)cc1`: the “activity, negative = fluorescence increase” value was -2.95%.

With `CC[n+]1ccc(/C=C2\Sc3ccccc3N2CCCS(=O)(=O)[O-])c2ccccc21`, the Potency was 20.6 µM (active).

Regarding `CS(=O)(=O)N(CC(=O)N1CCN(Cc2ccccc2)CC1)c1ccccc1F`, the “activity, negative = fluorescence increase” value was 1.65% [at 46.1 µM].

With `O=C1N/C(=C\c2ccccc2)c2ccccc21`, the “activity, negative = fluorescence increase” value is -6.2%.

With `Cn1c(=O)c(N)c2c3c(c(Br)ccc31)C(=O)c1ccccc1-2`, the Potency was 2.91 µM (active).

Turning to `CN(C)C(=O)c1cccc(-c2cnc3c(NC=O)cc(-c4ccccc4F)cn23)c1`, the “activity, negative = fluorescence increase” value is -11.7%.

`Cc1ccc(CNC(=O)c2cccc3c2C(=O)c2ccc(N4CCC(C)CC4)cc2S3(=O)=O)cc1`: the Potency is 20.6 µM (active).

With `CC(NC(=O)c1ccc(Nc2nc3ccccc3n3nnnc23)cc1)c1ccccc1` (configuration not stated), the Potency was 18.4 µM (active).

As to `C(=Cc1c[nH]c2ccccc12)c1ccc2ccccc2n1`, the Potency is 20.6 µM (active).

`Cn1c2ccccc2c2ccc3c(c21)C(=O)C=CC3=O`: the “activity, negative = fluorescence increase” value is -5.19% [at 46.1 µM].

For `COc1ccc(OC)c(Nc2ncnc3c2cnn3-c2cccc(Cl)c2)c1`, the “activity, negative = fluorescence increase” value was -1.34% [at 46.1 µM].

As for `O=C(NCCN1C(=O)S/C(=C\c2ccc(OC(F)F)cc2)C1=O)c1cnccn1`, the “activity, negative = fluorescence increase” value was -7.81%.

Regarding `CCS(=O)(=O)N1N=C(c2cccc(NS(C)(=O)=O)c2)CC1c1ccc(C)cc1` (configuration not stated), the Potency is 18.4 µM (active).

`CCCOC(=O)/C(=C\c1ccc([N+](=O)[O-])o1)NC(=O)c1ccccc1`: the “activity, negative = fluorescence increase” value was 2.95% [at 46.1 µM].

On to `Cc1ccc2c(c1)C=CC(C#N)N2C(=O)c1ccccc1` (configuration not stated), for which the “activity, negative = fluorescence increase” value was -2.86%.

Consider `O=C(N/N=C/c1ccco1)c1cc(-c2ccncc2)nc2ccccc12`, for which the “activity, negative = fluorescence increase” value was -8.06%.

As to `Cc1c(N2C(=O)/C(=C/c3ccc(N(C)C)cc3)N(C)C2=S)c(=O)n(-c2ccccc2)n1C`, the Potency is 18.4 µM (active).

As to `Nc1ccc(/C=C/c2cc(Cl)nc3ccccc23)cc1`, the Potency was 20.6 µM (active).

As to `CCn1c(O)c(/C=N/NC(=O)c2ccncc2)c(=O)n(CC)c1=S`, the “activity, negative = fluorescence increase” value was 9.98% [at 46.1 µM].

On to `COc1cc(SC)ccc1C(=O)N1CCN(c2ccccc2OC)CC1`, for which the “activity, negative = fluorescence increase” value is -7.48%.

On to `Cn1ccnc1Sc1nc2ccccc2nc1NS(=O)(=O)c1ccccc1`, for which the “activity, negative = fluorescence increase” value is 9.44% [at 46.1 µM].

For the compound `Cc1cccc(C)c1OCCNC(=O)C(=O)NCc1ccco1`, the “activity, negative = fluorescence increase” value was 2.6%.

As for `Cc1ccc(NC(=O)c2c(C)nc3sc(C(=O)NC4CCCC4)c(N)c3c2-c2ccco2)c(C)c1`, the Potency is 20.6 µM (active).

With `N#Cc1c(C(F)(F)F)cc(-c2ccccc2)nc1SCc1nc(N)nc(N2CCOCC2)n1`, the Potency was 8.2 µM (active).

`COC(=O)c1cc(C(=O)N2CCN(c3ccccc3OC)CC2)cc([N+](=O)[O-])c1`: the “activity, negative = fluorescence increase” value is -5.78%.

Take `Cn1c(=O)[nH]c(=O)c2c1nc(Br)n2Cc1cccc(Br)c1`: the “activity, negative = fluorescence increase” value is -5.77%.

As for `CN(C)c1ccc(/C=C/c2ccnc3ccccc23)cc1`, the Potency is 18.4 µM (active).

`COc1ccc(N/C=C/C(=O)c2cc(OC)c(OC)c(OC)c2)cc1`: the “activity, negative = fluorescence increase” value was -17%.

As to `COc1cc(C2C(C#N)=C(N)Oc3cc(O)ccc32)cc2c1OCO2` (configuration not stated), the “activity, negative = fluorescence increase” value was 3.33%.

For the compound `O=C(Nc1cc(Cl)cc2c1-c1ccc(Cl)cc1C2O)C(Cl)Cl` (configuration not stated), the “activity, negative = fluorescence increase” value is 1.22%.

As to `COc1ccc(C(=O)C[n+]2cc(Br)cc3ccccc32)cc1`, the Potency is 20.6 µM (active).

Turning to `COc1ccc2o/c(=N/NC(=O)c3cccs3)c(C(N)=O)cc2c1`, the Potency is 14 µM (active).

For `CCOC(=O)C(C(=O)OCC)C(Nc1cccc(Br)c1)c1ccccc1` (configuration not stated), the “activity, negative = fluorescence increase” value is -2.02%.

Regarding `Fc1ccc(CNc2nc3ccccc3n3nnnc23)cc1`, the Potency is 16.4 µM (active).

`Clc1ccccc1Cn1c(/C=C/c2ccco2)nc2ccccc21`: the “activity, negative = fluorescence increase” value was -3.73%.

In the case of `NC(=O)c1c(Nc2nc3c(F)cccc3s2)sc2c1CCCC2`, the “activity, negative = fluorescence increase” value is -22.3%.

Take `COc1ccc(NC(=O)C2(C)Cc3c(-c4cccc(NC(C)=O)c4)ccnc3O2)cn1` (configuration not stated): the “activity, negative = fluorescence increase” value was -5.51%.

Consider `COc1ccc(-c2cnc3c(NC=O)cc(-c4ccoc4)cn23)cc1OC`, for which the “activity, negative = fluorescence increase” value is -15.1%.

In the case of `CCOc1cc(C(=O)NN=C2CCCC2)cc(OCC)c1OCC`, the “activity, negative = fluorescence increase” value is -3.08%.
